Measured values reported in the supplement of paper PMC4466140.

Experiments:
Assay in all cases: SPOT peptide array binding signal intensity (averaged, normalized) (arbitrary units (background-subtracted, floor 0; scale differs between SH3 domains)); higher = stronger binding of the SH3 domain to the peptide
AgAbp1 = molecular target: AgAbp1
Outline: (§1)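 Four yeast species supplied the SH3 domains, which were expressed as GST fusions in E. coli BL21(DE3) and purified on glutathione Sepharose. Incubation with cellulose membranes carrying synthetic 15-mer peptides, cysteines exchanged for serines, ran overnight at 4°C at 10 μg/ml in TBS-based blocking buffer. Binding signal is reported as normalized, background-subtracted spot intensity averaged over replicates, in arbitrary units not shared between domains.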

AgBbc1 = molecular target: AgBbc1
Outline: as §1

AgBem1-D1 = molecular target: AgBem1-D1
Outline: as §1

AgBzz1-D1 = molecular target: AgBzz1-D1
Outline: as §1

AgBzz1-D2 = molecular target: AgBzz1-D2
Outline: as §1

AgCyk3 = molecular target: AgCyk3
Outline: as §1

AgFus1 = molecular target: AgFus1
Outline: as §1

AgHof1 = molecular target: AgHof1
Outline: as §1

AgHse1 = molecular target: AgHse1
Outline: as §1

AgLsb1 = molecular target: AgLsb1
Outline: as §1

AgLsb4 = molecular target: AgLsb4
Outline: as §1

AgMyo5 = molecular target: AgMyo5
Outline: as §1

AgNbp2 = molecular target: AgNbp2
Outline: as §1

AgRvs167 = molecular target: AgRvs167
Outline: as §1

AgSho1 = molecular target: AgSho1
Outline: as §1

AgSla1-D1-D2 = molecular target: AgSla1-D1-D2
Outline: as §1

AgSla1-D3 = molecular target: AgSla1-D3
Outline: as §1

CaAbp1-D1 = molecular target: CaAbp1-D1
Outline: as §1

CaAbp1-D2 = molecular target: CaAbp1-D2
Outline: as §1

CaBbc1 = molecular target: CaBbc1
Outline: as §1

CaBem1-D1 = molecular target: CaBem1-D1
Outline: as §1

CaBzz1-D1 = molecular target: CaBzz1-D1
Outline: as §1

CaBzz1-D2 = molecular target: CaBzz1-D2
Outline: as §1

CaCyk3 = molecular target: CaCyk3
Outline: as §1

CaFus1 = molecular target: CaFus1
Outline: as §1

CaHof1 = molecular target: CaHof1
Outline: as §1

CaHse1 = molecular target: CaHse1
Outline: as §1

CaLsb1 = molecular target: CaLsb1
Outline: as §1

CaLsb4 = molecular target: CaLsb4
Outline: as §1

CaMyo5 = molecular target: CaMyo5
Outline: as §1

CaNbp2 = molecular target: CaNbp2
Outline: as §1

CaRvs167 = molecular target: CaRvs167
Outline: as §1

CaRvs167-3 = molecular target: CaRvs167-3
Outline: as §1

CaSho1 = molecular target: CaSho1
Outline: as §1

CaSla1-D1-D2 = molecular target: CaSla1-D1-D2
Outline: as §1

CaSla1-D3 = molecular target: CaSla1-D3
Outline: as §1

ScAbp1 = molecular target: ScAbp1
Outline: as §1

ScBbc1 = molecular target: ScBbc1
Outline: as §1

ScBem1-D1 = molecular target: ScBem1-D1
Outline: as §1

ScBzz1-D1 = molecular target: ScBzz1-D1
Outline: as §1

ScBzz1-D2 = molecular target: ScBzz1-D2
Outline: as §1

ScCyk3 = molecular target: ScCyk3
Outline: as §1

ScFus1 = molecular target: ScFus1
Outline: as §1

ScHof1 = molecular target: ScHof1
Outline: as §1

ScHse1 = molecular target: ScHse1
Outline: as §1

ScLsb1 = molecular target: ScLsb1
Outline: as §1

ScLsb2 = molecular target: ScLsb2
Outline: as §1

ScLsb3 = molecular target: ScLsb3
Outline: as §1

ScLsb4 = molecular target: ScLsb4
Outline: as §1

ScMyo3 = molecular target: ScMyo3
Outline: as §1

ScMyo5 = molecular target: ScMyo5
Outline: as §1

ScNbp2 = molecular target: ScNbp2
Outline: as §1

ScPex13 = molecular target: ScPex13
Outline: as §1

ScRvs167 = molecular target: ScRvs167
Outline: as §1

ScSho1 = molecular target: ScSho1
Outline: as §1

ScSla1-D1-D2 = molecular target: ScSla1-D1-D2
Outline: as §1

ScSla1-D3 = molecular target: ScSla1-D3
Outline: as §1

SpAbp1-D1 = molecular target: SpAbp1-D1
Outline: as §1

SpBbc1 = molecular target: SpBbc1
Outline: as §1

SpBzz1-D1 = molecular target: SpBzz1-D1
Outline: as §1

SpBzz1-D2 = molecular target: SpBzz1-D2
Outline: as §1

SpCyk3 = molecular target: SpCyk3
Outline: as §1

SpHof1 = molecular target: SpHof1
Outline: as §1

SpHof1-2 = molecular target: SpHof1-2
Outline: as §1

SpHof1-3 = molecular target: SpHof1-3
Outline: as §1

SpHse1 = molecular target: SpHse1
Outline: as §1

SpLsb1 = molecular target: SpLsb1
Outline: as §1

SpLsb4 = molecular target: SpLsb4
Outline: as §1

SpMyo1 = molecular target: SpMyo1
Outline: as §1

SpNbp2 = molecular target: SpNbp2
Outline: as §1

SpPex13 = molecular target: SpPex13
Outline: as §1

SpRvs167 = molecular target: SpRvs167
Outline: as §1

SpSla1-D1-D2 = molecular target: SpSla1-D1-D2
Outline: as §1

SpSla1-D3 = molecular target: SpSla1-D3
Outline: as §1

Measured: SPOT peptide array binding signal intensity

PPIPIVPSSPAPPLP
833: CaMyo5
1080: SpMyo1
1.5: ScHof1
47.5: CaNbp2
0.5: CaBbc1
28: AgBzz1-D1
3.5: SpBbc1
2150: AgMyo5
1940: ScMyo5
26.8: SpHse1
2260: ScMyo3
0.25: ScSla1-D3
≤ 0: all other assays above

HAPPLPPTAPPPPSL
2230: AgMyo5
26.5: AgHof1
2: CaAbp1-D2 | CaBzz1-D1
≤ 0: AgAbp1 | AgBbc1 | AgBem1-D1 | AgBzz1-D1 | AgBzz1-D2 | AgCyk3 | AgFus1 | AgHse1 | AgLsb1 | AgLsb4 | AgNbp2 | AgRvs167 | AgSho1 | AgSla1-D1-D2 | AgSla1-D3 | CaAbp1-D1 | CaBbc1 | CaBem1-D1 | CaCyk3 | CaFus1 | CaHof1 | CaLsb1 | CaLsb4
792: CaMyo5
6: CaBzz1-D2
1.5: CaHse1

QPPLPSSAPPIPTSH
≤ 0: SpBzz1-D2 | SpCyk3 | SpHof1 | SpHof1-2 | SpHof1-3 | SpLsb1 | SpLsb4 | SpNbp2 | SpRvs167 | SpSla1-D1-D2
1080: SpMyo1
1: SpPex13
3.5: SpSla1-D3
17.5: SpHse1
